# Source: PubChem BioAssay
# This excerpt belongs to a sample that is enriched for hits.
# TTR transcr act – TTR transcription activation, primary screen; SH-SY5Y TTR promoter Gaussia luciferase, luminescence; 100% = recombinant luciferase protein wells; activation, % at 16.7 µM; 92,000 tested, 1.3% active; AID 1117267;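 active = activation above the mean of all tested compounds plus 3 SD, cut at about 9.5% in these data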;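 note: cells exposed to compounds for one day before reading; 0% = median of all test compound wells on the plate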
# HuH7 TTR inh – HuH7 TTR transcription inhibition, counter-screen | shares compounds with TTR transcr act | HuH7 TTR promoter-Gaussia luciferase reporter, luminescence | inhibition, % at 16.7 µM | 1,100 tested, 4% active | AID 1117279;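 active = average inhibition above the solvent-only control wells' mean plus 3 SD, cut at about 15% in these data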;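 note: 0% = cells with DMSO only and 100% = cells with inhibitor control FD; inhibitors lower well luminescence so higher value means more inhibition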
# TTR up confirm – confirmation of human transthyretin transcription activators; shares compounds with TTR transcr act; SHSY5Y TTR promoter Gaussia luciferase, luminescence; 100% = purified Lucia enzyme wells, no cells; activation, % at 16.7 µM; 1,100 tested, under 10 active;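 active = mean activation above a set limit taken from the earlier primary screen, cut at about 11% in these data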;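 note: 0% = DMSO-treated cells and 100% = recombinant Lucia luciferase without cells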
# * = called active by the depositor.
SMILES,TTR transcr act,others
Cc1nccn1CCC(=O)NC1CC(C)(C)Cc2c1cnn2-c1ccccc1 (stereo not given),1,
COc1cc2c(cc1NC(=O)c1cc(-c3ccncc3)nc3ccccc13)oc1ccccc12,15*,HuH7 TTR inh=4;TTR up confirm=-1
COC(=O)Cn1c(=NC(=O)c2ccc(OC)c(OC)c2)sc2cc(OC)ccc21,12*,HuH7 TTR inh=-2;TTR up confirm=0
CCC1(c2ccccc2)NC(=O)N(CC(=O)N(c2ccccc2)C2CCS(=O)(=O)C2)C1=O (stereo not given),5,
CCOC(=O)CCCC(=O)N1CCOCCOCCN(C(=O)CCCC(=O)OCC)CCOCCOCC1,-1,
CC(C)CN(CC(C)C)C(=S)Nc1ccc(Cl)cc1,1,
O=C(Cc1ccccc1)Nc1cccc(-c2nnc(-c3ccco3)o2)c1,-4,
Cc1ccc(S(=O)(=O)N2C[C@H]3C(=O)C[C@@H](c4ccc(Cl)cc4)N(S(=O)(=O)c4ccc(C)cc4)[C@H]3C[C@H]2c2ccccc2)cc1,0,
COc1ccccc1Cc1c(-c2ccc(C)cc2)nc2cc(C)c(Br)c(C)n12,0,
CCCC/C=C1/C(c2ccccc2)N(Cc2ccc(OC)cc2OC)C2=NC(c3ccccc3)CC(=O)N21 (stereo not given),2,
O=C(Cc1ccc(F)cc1)N1CCOCC1,0,
COc1ccc(-c2noc(CCC(=O)Nc3nc4ccccc4s3)n2)cc1,6,
Oc1ccccc1N1CCN(c2nnnn2-c2ccccc2)CC1,0,
COc1ccc(NC(=O)c2sccc2C)c([N+](=O)[O-])c1,4,
CCc1noc(C)c1C(=O)Nc1cc(S(=O)(=O)N2CCCCC2)ccc1N(C)C,11*,HuH7 TTR inh=-13;TTR up confirm=0
CC12CCC(C(NC(=S)NN)C1=O)C2(C)C (stereo not given),4,
CCCCCCNC(=O)c1c(N)[nH]c(C(=O)c2ccccc2)c1-c1ccc(O)cc1,-3,
Cc1cc(C)c(S(=O)(=O)Nc2ccccc2)c(C)c1,0,
CC(=O)c1ccc(NC(=O)CSCC(=O)Nc2ccc3ccccc3c2)cc1,11*,HuH7 TTR inh=-26;TTR up confirm=4
C=CCN1C/C(=C/c2ccccc2)N2C(=O)CC(c3ccccc3)N=C12 (stereo not given),11*,HuH7 TTR inh=-18;TTR up confirm=1
CCC(C(=O)NCc1ccccc1)n1c(-c2cccs2)nc2ccccc21 (stereo not given),11*,HuH7 TTR inh=-6;TTR up confirm=2
c1ccc(-n2ncc3c(NCCN4CCCCC4)ncnc32)cc1,0,
CCc1ccc(-n2c(Cc3ccccc3)n[nH]c2=S)cc1,1,
Cc1cc(NS(=O)(=O)c2c(C)c(C)cc(C)c2C)no1,-1,
Cc1ccc(-c2cc(Cc3ccncc3)c(=O)[nH]n2)cc1,0,
SMILES,TTR transcr act,others
CC(C)CC(c1nnnn1Cc1ccco1)N1CCN(C2CCCC2)CC1 (stereo not given),-2,
CC1(C)CC(=O)C=C(c2ccc(CO)cc2)C1=O,0,
CCCCN1CCS(=O)(=O)N(Cc2ccc(Cl)cc2)C(C(=O)OC)C1 (stereo not given),3,
CC1(C)CC(=O)C2=C(C1)OC(N)=C(C#N)[C@@H]2c1ccccc1[N+](=O)[O-],0,
COC(=O)CCCc1nc2ccccc2s1,-4,
COC(=O)c1cccc(NC(=O)c2cccc([N+](=O)[O-])c2)c1,-2,
CCCCCCC(=O)O,0,
COc1ccc(C(=O)Nc2ccccc2C(=O)O)cc1Cl,78*,HuH7 TTR inh=-9;TTR up confirm=-1
O=C(NCCCc1ccccc1)[C@H](Cc1ccccc1)NC1(C(=O)NCCc2c[nH]c3ccccc23)CCOCC1,1,
Cc1ccc(NC(=O)Cc2n[nH]c(=S)n2C)cc1,11*,HuH7 TTR inh=-5;TTR up confirm=1
NC(=O)C1CCN(c2ncc(Br)cn2)CC1,4,
CC1CN(C(=O)c2ccc(COc3ccccc3Br)o2)CC(C)O1 (stereo not given),69*,HuH7 TTR inh=-9;TTR up confirm=0
O=C(COC(=O)c1cc(=O)[nH]c2ccccc12)NC1CCCCC1,12*,HuH7 TTR inh=-11;TTR up confirm=0
CCC(=O)Nc1ccc(NC(=O)CSc2nnc(-c3ccco3)n2C)cc1,2,
Cc1ccc([C@H]2C(C(=O)O)=CC[C@@H](c3ccc(Cl)cc3)N2S(=O)(=O)c2ccc(C)cc2)cc1,-3,
Cc1ccc(C(=O)Oc2coc(CSc3ncccn3)cc2=O)cc1[N+](=O)[O-],-1,
CCOC(=O)[C@@]12CCC3=C1N(CCC3)C(=O)[C@H](CC(=O)NCCCCc1ccccc1)C2,-1,
CCC(C)(C)n1nnnc1C(c1cc2cccc(C)c2[nH]c1=O)N1CCN(C(=O)c2ccco2)CC1 (stereo not given),1,
Cc1cccnc1N=O,1,
CCOC(=O)c1ccc(S(=O)(=O)Nc2cc(S(=O)(=O)Nc3ccc(OC)cc3)ccc2O)cc1,-1,
C[C@H](NC(=O)[C@H]1N2C(=O)c3ccccc3C2SC1(C)C)C(=O)N1CCC[C@H]1C(=O)O (stereo not given in full),58*,
CCOCC(=O)NCc1ccc2c(c1)OCO2,12*,HuH7 TTR inh=-13;TTR up confirm=0
O=C(OCC#CCSc1nnc(-c2cccc3ccccc23)o1)c1ccccc1,2,
COc1ccc(N2CCN(CCCNC(=O)Cn3c(=O)c4cccn4c4c(C)ccnc43)CC2)cc1,2,
CCOC(=O)[C@]12CCCC=C1N(CCCOC)C(=O)[C@@H]2CC(=O)NCc1ccccc1,-1,
SMILES,TTR transcr act,others
CC(=O)Nc1ccc2cnn(C(C)=O)c2c1,-1,
CN(C)S(=O)(=O)c1cccc(NC(=O)CSc2nncn2C)c1,12*,HuH7 TTR inh=-6;TTR up confirm=5
COc1ccccc1-c1coc2c(CN3CCOCC3)c(O)ccc2c1=O,1,
CN(C)S(=O)(=O)c1cccc(NC(=O)COC(=O)c2c[nH]c(=O)[nH]c2=O)c1,0,
COc1ccc(NC(=O)N(C)C[C@H]2Oc3c(NS(=O)(=O)c4cccs4)cccc3C(=O)N([C@@H](C)CO)C[C@@H]2C)cc1,0,
COc1ccccc1CNC(=O)Cn1c(=O)oc2cc(S(=O)(=O)N3CCCC3)ccc21,5,
CCOc1ccc(N2C(=O)CSC2=S)cc1,-2,
Cc1ccccc1C(=O)NC1CCCCN(C(C)C)C1=O (stereo not given),1,
CCOC(=O)c1cnn(-c2ccccc2)c1NC(=O)CCl,-1,
CC(=O)c1ccc(S(=O)(=O)NC2CCCCCCC2)cc1,1,
CCOC(=O)CCCCC(=O)NC(CO)C(=O)NC (stereo not given),9.9*,HuH7 TTR inh=-5;TTR up confirm=0
Fc1ccc(F)c(Cn2ccc3ccc(-c4ccc5ccn(Cc6cc(F)ccc6F)c5c4)cc32)c1,0,
CNC(=O)N(O)C1N(C)C(=O)N(Cc2ccccc2)C1(C)C (stereo not given),1,
CCCC[C@H]1C2CC(OC(=O)Nc3ccc(F)cc3)C(C2)[C@H]2CCCCN21 (stereo not given in full),-1,
Cc1c(-c2nc(-c3cccnc3)no2)cccc1[N+](=O)[O-],-1,
c1ccc(-c2nc(N3CCOCC3)c3ccccc3n2)nc1,-2,
CCOC(=O)[C@]12CCCC=C1N(Cc1ccccc1)C(=O)[C@H](CC(=O)NCc1cccs1)C2,0,
